Screening data from PubChem.
In the library only some 1.8% were active in any assay of this set; here they are far more common.
HEK293 tox = cytotoxicity counter-screen for GLP-1 receptor inverse agonists; HEK293 cAMP-luciferase reporter cells, luminescence, 24 h; Potency, µM (top dose mostly 38.3 µM), inactives show top-dose activity change, negative = inhibition, actives largely listed as inhibitors; 410,000 compounds, 0.13% hits;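 further: loss of luciferase light is scored as toxicity; on the % scale 0 is the no-effect control and ±100 the full control effect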
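Quantitative HTS format, 1536 wells, 200 cells/uL seeded. Compounds: 23 nL, 24 h, 37 °C. Detection: luciferase reagent, luminescence at 12 min RT; decreased signal taken as cytotoxic.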
GCN5L2 inh = GCN5L2 (KAT2A) acetyltransferase inhibition; Q92830; GCN5L2 HAT assay, ThioGlo1 CoA-SH fluorescence; Potency, µM (highest dose often 58.9 µM), inactives show at the highest dose activity change, negative = inhibition, hits mostly inhibitors; 390,000 compounds, 0.21% hits; further: on the % scale 0 is the no-effect control and ±100 the full control effect
Target sequence (Q92830 whole entry, looked up): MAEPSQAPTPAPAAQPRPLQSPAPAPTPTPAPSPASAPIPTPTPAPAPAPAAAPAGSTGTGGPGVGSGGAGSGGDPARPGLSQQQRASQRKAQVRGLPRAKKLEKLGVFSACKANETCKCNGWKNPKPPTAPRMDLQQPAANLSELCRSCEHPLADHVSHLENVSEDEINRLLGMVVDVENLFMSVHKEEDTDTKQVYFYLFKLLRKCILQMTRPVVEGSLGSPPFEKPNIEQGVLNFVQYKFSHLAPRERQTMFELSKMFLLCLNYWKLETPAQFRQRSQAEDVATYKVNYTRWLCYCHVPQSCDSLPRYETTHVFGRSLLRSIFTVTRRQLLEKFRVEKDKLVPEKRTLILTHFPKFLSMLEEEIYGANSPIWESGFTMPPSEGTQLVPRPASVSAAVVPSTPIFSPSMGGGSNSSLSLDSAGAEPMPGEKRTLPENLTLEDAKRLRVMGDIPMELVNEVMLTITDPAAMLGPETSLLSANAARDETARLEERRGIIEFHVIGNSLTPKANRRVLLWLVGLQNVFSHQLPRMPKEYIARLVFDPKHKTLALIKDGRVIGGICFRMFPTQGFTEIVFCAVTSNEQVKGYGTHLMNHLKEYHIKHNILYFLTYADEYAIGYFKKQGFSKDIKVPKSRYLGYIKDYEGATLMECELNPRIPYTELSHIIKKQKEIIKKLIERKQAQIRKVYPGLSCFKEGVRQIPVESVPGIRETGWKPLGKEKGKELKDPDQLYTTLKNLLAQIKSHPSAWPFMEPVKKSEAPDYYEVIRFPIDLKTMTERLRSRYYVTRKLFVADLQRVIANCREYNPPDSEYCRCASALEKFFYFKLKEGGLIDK
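ThioGlo1-coupled HAT assay: 20nM GCN5L2, 70uM acetyl-CoA, 75uM H3(1-25) peptide, pH 7.5. Fluorescence read at 340/540nm at start and after 20 min at room temperature.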
RGS4 inhibitor = blocks human RGS4-accelerated GTP hydrolysis; Potency, µM (titrated, usually from 114 µM), for the others: top-dose activity change, negative = inhibition, most hits filed as inhibitors; Transcreener GDP fluorescence polarization, RGS4-accelerated GTP hydrolysis; P49798; 390,000 compounds, 0.039% hits; further: on the % scale 0 is the no-effect control and ±100 the full control effect; nearly all actives have a fitted effect of over 75% in size
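MLSMR compounds (23 nl, pin-transferred) preincubated 10 min at room temperature with a 500nM (2x) first reagent, then RGS4 at 900nM (2x) plus Transcreener GDP mix added; fluorescence polarization (620/688 nm) read before and after 90 min at 30 °C.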
PTHR1 agonist = activates the human parathyroid hormone receptor PTHR1. Potency, µM (titrated, usually from 115 µM), for inactives: at the highest dose activation, actives largely listed as activators. 410,000 compounds, 0.075% hits. AID 743266. HEK293 GP2 PTHR1 cells, GloSensor cAMP luminescence, 1 h. Q03431; further: nearly all actives have a fitted effect of over 55% in size
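HEK-293-derived GP2 cells expressing PTHR1 and a GloSensor cAMP reporter, 3,000/well, plated overnight, given luciferin plus IBMX (each 0.5 mM as added) for 1 h at 37 °C, then compound for 1 h at 37 °C. Luminescence was read after 15 min at room temperature.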
GLP1R inv ag = GLP-1 receptor (human) inverse agonism | 410,000 compounds, 1.6% hits | P43220 | HEK293 GLP-1R CRE-luciferase, luminescence, 24 h; GLP-1R form is constitutively active | AID 624417 | Potency, µM (top dose mostly 38.3 µM), without a hit: top-dose activity change, negative = inhibition, actives largely listed as inhibitors; further: on the % scale 0 is the no-effect control and ±100 the full control effect; nearly all actives have a fitted effect of over 55% in size
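Seeding at 200 cells/uL, 12 h culture, 24 hr compound treatment, then luciferase reagent and a luminescence read; cells are HEK293 stably expressing a constitutively active GLP-1R plus cAMP-responsive luciferase.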
GLP1R ag = activates the human GLP-1 receptor | Potency, µM (highest dose often 45.6 µM), for the others: at the highest dose activation, most hits filed as activators | 380,000 compounds, 0.007% hits | P43220 | HEK293 GLP-1R CRE-luciferase, luminescence, 4-6 h; cells express a hypersensitive GLP-1R form; further: % of control where 0% means no effect
* = called active by the depositor; [ ] = another dose, or the depositor's remark. The call rests on the fitted dose curve; in most records, active means well fitted curve in the direction sought with a large enough effect; inconclusive means small, poorly fitted or top-dose-only effect, or another doubt; inactive means no such curve, though single readings can be large; an effect the other way counts as inactive or inconclusive. Potency means the concentration at half of the fitted maximal effect.

Results for CCn1nnnc1SCC(=O)N(C1CCCCC1)C1CCCCC1 ?
HEK293 tox: -17.8%; GCN5L2 inh: -7.9%; RGS4 inhibitor: -6.9%; PTHR1 agonist: inactive; GLP1R inv ag: 8.91µM*; GLP1R ag: 6.2%

Results for CC(C)C(=O)Nc1nnc2n1CCS2 ?
HEK293 tox: 3.2%; GCN5L2 inh: 20.2%; RGS4 inhibitor: -10.4%; PTHR1 agonist: inactive; GLP1R inv ag: 5.1%; GLP1R ag: -0.9%

How did Cc1c(C)n(Cc2ccc(F)cc2)c2ccc(C(=O)NCCCN3CCOCC3)cc12 do in these assays?
HEK293 tox: -15.9%; GCN5L2 inh: 3.5%; RGS4 inhibitor: 20.9%; PTHR1 agonist: inconclusive; GLP1R inv ag: inconclusive; GLP1R ag: 3.8%

Results for Cc1ccc(CN2CCN(C(=O)c3cccc4ccccc34)CC2)cc1 ?
HEK293 tox: -1.6%; GCN5L2 inh: -3.7%; RGS4 inhibitor: -19.8%; PTHR1 agonist: -33.9%; GLP1R inv ag: 3.98µM*; GLP1R ag: 12.2%

Results for COc1ccc(C(=O)N2CCN(c3nc(C4CC4)nc4sc(C)c(C)c34)CC2)cc1 ?
HEK293 tox: -10.5%; GCN5L2 inh: -5.4%; RGS4 inhibitor: -6.0%; PTHR1 agonist: -9.1%; GLP1R inv ag: inconclusive; GLP1R ag: 22.6%

Results for N/C(=N\OC(=O)COc1ccc(Cl)cc1Cl)c1ccccn1 ?
HEK293 tox: 12.1%; GCN5L2 inh: -12.2%; RGS4 inhibitor: -33.0%; PTHR1 agonist: -46.7%; GLP1R inv ag: inconclusive; GLP1R ag: -5.6%

How did CCCCN(CC)C(=O)CSc1c2c(nc3ccc(Cl)cc13)CCCC2 do in these assays?
HEK293 tox: inconclusive; GCN5L2 inh: -4.2%; RGS4 inhibitor: -25.4%; PTHR1 agonist: -24.2%; GLP1R inv ag: 10µM*

Results for COc1ccc(NC(=O)c2cccnc2Nc2ccc(OC)cc2)cc1 ?
HEK293 tox: -8.6%; GCN5L2 inh: -11.2%; RGS4 inhibitor: -13.7%; PTHR1 agonist: -8.9%[57.5 µM]; GLP1R inv ag: 10µM*; GLP1R ag: 8.7%

What do the screens show for `Cc1ccc(C(C)NC(=S)NCc2ccc(F)cc2)cc1C` (stereo not given)?
HEK293 tox: -1.2%; GCN5L2 inh: -27.5%; RGS4 inhibitor: -19.1%; PTHR1 agonist: inactive; GLP1R inv ag: 8.91µM*; GLP1R ag: 4.8%

What do the screens show for `C/C(=N\NC(=O)COc1cccc(C)c1)c1ccc2ccccc2c1O`?
HEK293 tox: 1.1%; GCN5L2 inh: -7.1%; RGS4 inhibitor: 3.8%; PTHR1 agonist: -26.9%; GLP1R inv ag: 1.12µM*; GLP1R ag: 0.5%

Results for CSc1ncccc1C(=O)OCC(=O)c1[nH]c(C)c(C(C)=O)c1C ?
HEK293 tox: 0.7%; GCN5L2 inh: -6.0%; RGS4 inhibitor: 19.0%; PTHR1 agonist: inconclusive; GLP1R inv ag: 33.8%; GLP1R ag: -2.4%

Results for CCN(CC)S(=O)(=O)c1ccc2c(c1)c(=O)c(C(=O)N1CCN(c3ccccc3OC)CC1)cn2C ?
HEK293 tox: 3.4%; GCN5L2 inh: -3.3%; RGS4 inhibitor: 19.6%; PTHR1 agonist: inactive; GLP1R inv ag: -17.1%; GLP1R ag: 1.0%

How did COCCNC(=S)N/N=C(\C)c1ccccc1O do in these assays?
HEK293 tox: -90.7%; GCN5L2 inh: 2.2%; RGS4 inhibitor: -9.6%; PTHR1 agonist: inactive; GLP1R inv ag: inconclusive; GLP1R ag: 9.5%

Results for COc1ccc(-c2csc3ncnc(N4CCN(c5cccc(OC)c5)CC4)c23)cc1 ?
HEK293 tox: 11.1%; GCN5L2 inh: -19.0%; RGS4 inhibitor: -13.1%; PTHR1 agonist: -32.2%; GLP1R inv ag: inconclusive; GLP1R ag: 4.2%

Results for COc1cc(OC)c(NC(=O)C2=C(C)C(=O)OC23CCCCCC3)cc1Cl ?
HEK293 tox: -4.7%; GCN5L2 inh: -11.5%; RGS4 inhibitor: -1.0%; PTHR1 agonist: -0.7%; GLP1R inv ag: -27.0%

Results for CCC(COC)NCc1cn(-c2ccc(OC)cc2)nc1-c1cccc(F)c1 (stereo not given) ?
HEK293 tox: inconclusive; GCN5L2 inh: 8.1%; RGS4 inhibitor: 9.1%; PTHR1 agonist: inconclusive; GLP1R inv ag: 4.47µM*; GLP1R ag: 4.3%

How did C[C@@H]1CCCCO[C@@H](CN(C)Cc2ccc(Cl)c(Cl)c2)[C@@H](C)CN([C@H](C)CO)C(=O)c2cc(NC(=O)CCC(F)(F)F)ccc2O1 do in these assays?
HEK293 tox: -22.0%; PTHR1 agonist: inactive; GLP1R inv ag: 2.82µM*; GLP1R ag: 1.1%

How did Fc1ccc(NC(=S)Nc2cc(-c3ccccc3)[nH]n2)cc1Cl do in these assays?
HEK293 tox: 12.6µM*; GCN5L2 inh: -11.8%; RGS4 inhibitor: -21.9%; PTHR1 agonist: -24.9%; GLP1R inv ag: inconclusive; GLP1R ag: 1.5%

How did N#Cc1c(N)nc2c(c1-c1ccccc1)CCC2 do in these assays?
HEK293 tox: 19.8%; GCN5L2 inh: 0.6%; RGS4 inhibitor: -0.2%; PTHR1 agonist: inactive; GLP1R inv ag: -0.4%; GLP1R ag: 16.4%

Results for CSc1ncc(C(=O)Nc2ccccc2C(F)(F)F)c(-c2ccccc2)n1 ?
HEK293 tox: -4.3%; GCN5L2 inh: -0.6%; RGS4 inhibitor: -13.0%; PTHR1 agonist: inactive; GLP1R inv ag: 0.5%

What do the screens show for `Cc1ccc(NC(=O)[C@@H](c2ccccc2)N2Cc3ccccc3C2=O)cc1F`?
HEK293 tox: -7.3%; GCN5L2 inh: -11.0%; RGS4 inhibitor: 0.0%; PTHR1 agonist: -17.3%; GLP1R inv ag: 10µM*; GLP1R ag: -4.1%

How did O=C(CN1CCN(c2ccc(Cl)cc2)CC1)Nc1ccc(F)cc1 do in these assays?
HEK293 tox: 5.0%; GCN5L2 inh: -6.0%; RGS4 inhibitor: 15.7%; PTHR1 agonist: 3.1%[57.5 µM]; GLP1R inv ag: inconclusive; GLP1R ag: -0.2%

How did CCOc1[nH]c(/N=C/c2ccc(OC)cc2)c(C#N)c1C#N do in these assays?
RGS4 inhibitor: -5.2%

How did Clc1ccc(C2CC(c3ccco3)n3ncnc3N2)cc1Cl (stereo not given) do in these assays?
HEK293 tox: -15.7%; GCN5L2 inh: -0.9%; RGS4 inhibitor: -12.1%; PTHR1 agonist: -12.7%; GLP1R inv ag: 10µM*; GLP1R ag: 4.9%

How did COc1ccc(NC(=O)c2cn(-c3ccccc3)nc2-c2ccc(C)cc2)cc1 do in these assays?
HEK293 tox: 0.8%; GCN5L2 inh: -9.5%; RGS4 inhibitor: -17.7%; PTHR1 agonist: inactive; GLP1R inv ag: 7.94µM*
